From PubChem BioAssay AID463173 (ICCB-Longwood Screening Facility, Harvard Medical School, 2010)
The campaign covered roughly 52,000 compounds. About 4,300 (8.3%) were called active. Rule as the data show it: active = survival mostly below about 52% (no sharp cut-off); inactive = mostly above about 56%. The full list was thinned out, with actives kept by preference.

system: DeltatarO mutant; assay: S. aureus survival, RN4220 and DeltatarO strains – OD600, teichoic acid synthesis inhibitors, primary screen (AID 463173); conditions: S. aureus RN4220 wild type/DeltatarO growth, OD600, 18 h, stronger effect = lower value, screened at 18.75 µg/mL (by protocol)

Structure (SMILES)	survival
CCCC(=O)C1=C(O)C(C(=O)OC)C(C)(C)CC1=N (configuration not stated)	95% (inactive)
C=CCn1c(SCc2cccnc2)nnc1-c1ccncc1	88% (inactive)
COc1ccc(N=Nc2c(N)n[nH]c2N)cc1	1% (active)
CC1=C(C(=O)Nc2ccc(C)cc2C)C(c2sccc2C)n2ncnc2N1 (configuration not stated)	68% (inactive)
COc1cc2c(cc1OC)C(COc1ccc(F)cc1)N(C(=O)c1ccc(S(=O)(=O)N3CCCC3)cc1)CC2 (configuration not stated)	81% (inactive)
CC1CCC(NC(=O)CCc2cn(Cc3ccccc3Cl)c3ccccc23)CC1 (configuration not stated)	51% (active)
COc1ccc(N2CCN(C(=O)c3nn(-c4ccc(C)cc4)c(=O)n(C)c3=O)CC2)cc1	71% (inactive)
CCOC(=O)c1c(NC(=O)/C=C/c2ccc(C)cc2)sc(C(C)=O)c1C	79% (inactive)
Cc1cccc(Cn2c(COc3ccc(Cl)cc3)nc3ccccc32)c1	59% (inactive)
COc1ccc(N2CCN(S(=O)(=O)c3ccc4c(c3)C(C(C)C)C(=O)N4)CC2)cc1 (configuration not stated)	125% (inactive)
COc1ccc(CCCc2nnc(SCC(=O)Nc3ccc(F)cc3)o2)cc1C	89% (inactive)
CCCCCn1c(CCCNC(=O)c2cccc(C)c2)nc2ccccc21	51% (inactive)
O=C(c1cc(-c2cccc(Cl)c2)on1)N1CCN(c2ccccc2)CC1	23% (active)
COC(=O)c1c(N)n(-c2ccc(OC)c(Cl)c2)c2nc3ccccc3nc12	93% (inactive)
O=C(COC(=O)c1ccco1)Nc1cccc2ccccc12	97% (inactive)
COC(=O)C(C)(C)Sc1nnc2c(n1)[nH]c1c(C)cc(C)cc12	55% (inactive)
Cc1ccc(Cl)cc1N1CCN(C(=O)c2ccc3c(c2)N(Cc2ccc(F)cc2)CCS3)CC1	73% (inactive)
CCOc1ccccc1NC(=O)N1CCN(S(=O)(=O)c2ccc3c(ccn3C)c2)CC1	76% (inactive)
COc1ccc(Br)cc1CNC(=O)c1cc(=O)[nH]c2ccc(S(=O)(=O)N3CCCCC3C)cc12 (configuration not stated)	82% (inactive)
COc1ccc(CNc2ccc3cc(S(=O)(=O)N4CCCCC4)ccc3n2)cc1	79% (inactive)
CCc1nn2c(=O)cc(COc3ccc(/C=C(\C#N)C(=O)Nc4ccc(F)cc4)cc3OC)nc2s1	106% (inactive)
O=C(NCCCN1CCN(c2ccccc2F)CC1)c1ccc2nc(Cc3ccccc3)oc2c1	46% (active)
Cc1ccc(-c2nc3scc(CCNS(=O)(=O)c4ccc(Oc5ccccc5)cc4)n3n2)cc1	115% (inactive)
CC(C)OC(=O)CSc1nnc(-c2ccc(O)cc2)o1	72% (inactive)
CCOC(=O)Nc1ccc(C(=O)OC)cc1	75% (inactive)

Structure (SMILES)	survival
Cc1ccc(CN2CCc3nc(N4CCN(c5ncccn5)CC4)ncc3C2)cc1	117% (inactive)
Cc1ccc(NC(=O)Cn2nc(C)c3nn(-c4ccc(Cl)cc4)c(C)c3c2=O)cc1C	75% (inactive)
Cc1cccc(C)c1NC(=O)c1oc2c(c1C)-c1nn(Cc3ccccc3)cc1CC2	23% (active)
COc1ccc(C2=NN(CC(=O)NCCCN(C)c3ccccc3)C(=O)CC2)cc1	116% (inactive)
COc1cccc(N2CC(NC(=O)c3cccc(OC)c3OC)CC2=O)c1 (configuration not stated)	115% (inactive)
CCOc1ccc(CNC(=O)CSc2c3c(nc4ccc(Cl)cc24)CCCC3)cc1	70% (inactive)
COc1cc(Cl)c(C)cc1NC(=O)c1cc2c(Cl)nc3ccc(C)cc3c2s1	64% (inactive)
Cn1c(C(=O)NCc2ccccc2Cl)cc2sc(Cl)cc21	64% (inactive)
Cc1cccc(NC(=O)Cc2csc(COc3cccc(C)c3)n2)c1	74% (inactive)
O=C(Cn1nnc(-c2ccc(Cl)cc2)n1)NCc1ccc(F)cc1	78% (inactive)
O=C(Nc1ccc(Br)cc1F)C1CCN(c2nc3ccccc3[nH]2)CC1	102% (inactive)
CC(C)c1ccc(C(=O)CC2(O)C(=O)N(CCc3ccccc3)c3ccc(Cl)cc32)cc1 (configuration not stated)	33% (active)
CC(=O)Nc1ccc(NC(=O)c2nc(S(=O)(=O)Cc3ccc(F)cc3)ncc2Cl)cc1	32% (active)
CCc1ccc(NC(=O)CC2C(=O)N(c3cccc(C)c3)C(=O)N2Cc2ccco2)cc1 (configuration not stated)	118% (inactive)
COc1ccc(CNC(=O)CCc2c(C)nc3c(c(C)nn3-c3ccccc3)c2C)cc1	78% (inactive)
CCOC(=O)c1ccc(N2C(=O)c3n[nH]c(C)c3C2c2ccc(C(C)(C)C)cc2)cc1 (configuration not stated)	87% (inactive)
CCc1nc(-c2cc(S(=O)(=O)N3CCN(c4ccc(F)cc4)CC3)ccc2OC)no1	49% (inactive)
Cc1ccc(NC(=O)c2nc[nH]c2C(=O)N2CCCCC2)c(C(=O)c2ccccc2)c1	82% (inactive)
c1coc(CNc2ncnc3sc4c(c23)CCCC4)c1	107% (inactive)
CCOc1cc(CNC(=O)c2cc(-c3ccc(Cl)s3)nc3ccccc23)ccc1OC	84% (inactive)
Cc1ccc(Nc2c(-c3ccc(N4CCOCC4)cc3)nc3ncccn23)cc1	139% (inactive)
Cc1cccc(N2CCN(S(=O)(=O)c3c(C)[nH]c(=O)[nH]c3=O)CC2)c1C	84% (inactive)
Cc1ccc(C(=O)Nc2ccc(NC(=O)c3cccs3)cc2)cc1C	66% (inactive)
Cc1ccc(F)cc1NC(=O)CCc1c(C)nn(-c2ccc(N3CCCC3)nn2)c1C	78% (inactive)
O=c1c2sc3ccccc3c2n(Cc2ccc(F)cc2)c(=O)n1Cc1ccccc1	137% (inactive)

Structure (SMILES)	survival
COc1ccc(NC(=O)CCNS(=O)(=O)c2cccc3nonc23)c(OC)c1	50% (active)
COc1ccc(NC(=O)CCCS(=O)(=O)c2nc(-c3ccccc3OC)cc(C(F)(F)F)n2)c(OC)c1	46% (active)
Cc1cccc(N2CCN(S(=O)(=O)c3ccc4c(c3)CCCN4C(=O)C3CCC3)CC2C)c1 (configuration not stated)	77% (inactive)
Cc1ccc(NC(=O)NC(C)c2c(-n3cccc3)sc(C)c2C)cc1F (configuration not stated)	64% (inactive)
COc1ccc(OC)c(CCNc2ncnc3onc(-c4ccc(Cl)cc4)c23)c1	94% (inactive)
CCOc1ccc(CNC(=O)c2cc3c(s2)-c2ccccc2OC3)cc1	71% (inactive)
COc1cccc(N2CCN(C(=O)c3cc4c(=O)oc5ccc(C)cc5c4s3)CC2)c1	89% (inactive)
CCc1ccc(-c2nn(CC(=O)NC3CCCCC3)c3c2cnc2ccc(C)cc23)cc1	69% (inactive)
Cc1ccc(Cl)cc1NC(=O)CCCn1c(=O)c2cccn2c2ccccc21	61% (inactive)
Cc1ccc(OCc2nc3ccccc3n2CC(C)C)cc1	1% (active)
O=C(Nc1sc2c(c1C(=O)Nc1ccccc1Cl)CCCC2)c1ccccc1F	48% (active)
CCCCN(C(=O)c1cccc(S(=O)(=O)N2CCCCC2)c1)C1CCS(=O)(=O)C1 (configuration not stated)	117% (inactive)
O=C(NC1CC(=O)N(c2ccc(Cl)cc2)C1)c1cccs1 (configuration not stated)	71% (inactive)
COc1cccc(-c2[nH]c3c(c2-c2c(-n4cccc4)n(C)c(=O)[nH]c2=O)c(=O)[nH]c(=O)n3C)c1	63% (active)
Cc1cccc(CSc2nc3c(c(=O)[nH]2)C(c2cccc(O)c2)CC(=O)N3)c1 (configuration not stated)	110% (inactive)
COC(=O)c1ccc(Cn2nnc3c(=O)[nH]c(C4CCCN(S(=O)(=O)c5ccccc5Cl)C4)nc32)cc1 (configuration not stated)	68% (inactive)
CCCCOc1ccccc1Cn1c(=O)sc2ccccc21	-2% (active)
CC1=C(C(=O)OCC2CCCCC2)C(c2cccc(F)c2F)CC(=O)N1 (configuration not stated)	95% (inactive)
N#Cc1ccccc1NC(=O)CC1Nc2ccccc2NC1=O (configuration not stated)	98% (inactive)
CSc1ncc(C(=O)NCc2ccccc2F)c(-c2ccccc2)n1	112% (inactive)
COc1ccc(Br)cc1C(=O)Nc1cccc2ccc(C)nc12	73% (inactive)
Cc1cc(C)cc(NC(=O)Cn2c(=O)c3ccccc3n3nncc23)c1	83% (inactive)
Cc1ccc2c(=O)cc(C(=O)Nc3sc4c(c3C(=O)NCC3CCCO3)CCC4)oc2c1 (configuration not stated)	71% (inactive)
CC(C)CCOc1ccc(C(=O)NCC2OCCc3ccccc32)cc1 (configuration not stated)	39% (active)
CCCNC(=O)N1CCN(S(=O)(=O)c2ccc3c(ccn3C)c2)CC1	83% (inactive)

Structure (SMILES)	survival
COc1ccc(C2=C(C)C(=O)N(Cc3ccc(C(=O)NC(C)c4ccccc4)cc3)S2(=O)=O)cc1 (configuration not stated)	91% (inactive)
Cc1ccc(N2CC(c3nnc(Cc4ccc(F)cc4)o3)CC2=O)cc1 (configuration not stated)	24% (active)
COc1cccc(CNC(=O)c2ccc(Cn3c(SCc4ccccc4)nc4cccnc43)cc2)c1	74% (inactive)
CCCC1(C(=O)OC)NC(c2ccc(OC)c(OC)c2)C2C(=O)N(c3ccc4c(c3)OCO4)C(=O)C21 (configuration not stated)	84% (inactive)
CCC(=O)OCCN1C(=O)c2ccccc2C1=O	91% (inactive)
CCOc1ccc(NC(=O)CSc2oc(-c3ccc(F)cc3)nc2S(=O)(=O)c2ccc(C)cc2)cc1	63% (inactive)
Cc1ccc(C(=O)N2CC(=O)Nc3ccc(Br)cc3C2c2ccc(F)cc2)cc1C (configuration not stated)	66% (inactive)
CCN(CC)C(=O)CSc1nc2ccccc2c(=O)n1Cc1ccco1	77% (inactive)
Cc1ccc(Cn2c(=O)n(CCc3ccc(Cl)cc3)c(=O)c3ccccc32)cc1	42% (active)
CC1=C(c2ccc(C)c(C)c2)S(=O)(=O)N=C1N1CCC(C(=O)N2CCCCC2)CC1	109% (inactive)
O=C(NCc1ccccc1Cl)c1ccc2c(c1)N(Cc1ccccc1)C(=O)c1ccccc1S2	144% (inactive)
CCOC(=O)c1cnc2ccccc2c1NCCCO	104% (inactive)
CC(C)NC(=O)Cc1ccc(Br)cc1	80% (inactive)
CC(=O)Nc1ccc(S(=O)(=O)N2CCN(c3ccc(C)c(C)c3)CC2)cc1	94% (inactive)
Cc1cccc(Nc2nnc(-c3ccc(C)c(S(=O)(=O)NCC4CCCO4)c3)c3ccccc23)c1 (configuration not stated)	82% (inactive)
Cc1oc(-c2cccc(Cl)c2)nc1CSc1nncn2c1cc1occc12	103% (inactive)
O=C1N/C(=N/N=C\c2ccco2)SC1Cc1cccc(C(F)(F)F)c1 (configuration not stated)	56% (inactive)
Cc1c(C(=O)Nc2ccccc2F)sc2nc3n(c(=O)c12)CCC3	87% (inactive)
COc1ccc(CNC(=O)C2CCCCN2S(=O)(=O)c2ccc(F)cc2)cc1 (configuration not stated)	95% (inactive)
Cc1ccc2c(c1)c(=O)c1ccccc1n2CCCC(=O)Nc1ccc(C)c(C)c1	43% (active)
Cc1ccc(CCNC(=O)c2ccc3c(=O)n(-c4ccccc4)c(=O)[nH]c3c2)cc1	86% (inactive)
Cc1ccc(NC(=O)c2cc(S(=O)(=O)NC3CCCCC3)ccc2F)cc1Cl	-5% (active)
